According to PubChem BioAssay (Tox21):
Active and inactive are the calls of the source. Where a call stands in place of a potency, no number is given. Calls come from the whole dose curve; as a rule, active = well fitted activation curve with a large enough effect in the repeat runs; inconclusive = weak or mixed curves; inactive = flat fitted curve, though single readings scatter.

Molecular target: KiSS-1 receptor (Homo sapiens) (UniProt Q969F8)
Assay: Human kisspeptin (KISS1R) small molecule agonists, calcium flux assay in KISS1R-HEK293 cells (AID 1920064)
How it was run: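 HEK293 cells stably expressing human KISS1R were loaded with calcium dye for 1 h at 37 C, then given compound; fluorescence (Ex/Em 480/540) was read kinetically for 3 min. Fifteen concentrations, triplicate.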

Chain of KiSS-1 receptor (Homo sapiens) (Q969F8 whole entry, looked up): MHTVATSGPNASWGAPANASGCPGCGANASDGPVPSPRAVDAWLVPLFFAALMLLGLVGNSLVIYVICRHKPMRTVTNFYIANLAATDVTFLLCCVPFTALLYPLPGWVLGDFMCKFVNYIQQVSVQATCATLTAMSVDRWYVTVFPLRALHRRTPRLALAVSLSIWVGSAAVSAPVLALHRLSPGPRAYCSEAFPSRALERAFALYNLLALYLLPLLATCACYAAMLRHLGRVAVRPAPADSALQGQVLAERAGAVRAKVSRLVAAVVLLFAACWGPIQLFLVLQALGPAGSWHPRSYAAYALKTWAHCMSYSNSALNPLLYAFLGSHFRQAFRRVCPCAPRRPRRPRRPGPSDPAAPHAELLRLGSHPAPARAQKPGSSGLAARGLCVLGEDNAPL

For `S=C=S`, the Potency was “inactive”.

In the case of `BrCCBr`, the Potency is reported as “inactive”.

For `CC(=[OH+])/C=C(/C)[O-].CC(=[OH+])/C=C(\C)[O-].CC(=[OH+])/C=C(\C)[O-].[Al]`, the Potency was “inactive”.

`ClCC(Br)CBr` (centres undefined) was tested, and the Potency was “inactive”.

`O=C1C=CC(=O)C=C1` was tested, and the Potency was “inactive”.

In the case of `O=C(O)C(F)(F)C(F)(F)C(F)(F)C(F)(F)C(F)(F)C(F)(F)C(F)(F)C(F)(F)F`, the Potency is reported as “inactive”.

With `Clc1ccc(C(Cl)(Cl)Cl)cn1` the Potency was “inactive”.

With `CC(C)[N+](C)(CCC(C(N)=O)(c1ccccc1)c1ccccc1)C(C)C` the Potency was “inactive”.

`O=c1oc2ccccc2c(O)c1C(CC(O)c1ccc(-c2ccc(Br)cc2)cc1)c1ccccc1` (centres undefined) was tested, and the Potency was “inactive”.

With `OCCSCSCCO` the Potency was “inactive”.

In the case of `Clc1nc(Cl)nc(Cl)n1`, the Potency is reported as “inactive”.

In the case of `CCOP(=O)(OCC)OP(=O)(OCC)OCC`, the Potency is reported as “inactive”.

`CCC(C)c1cc([N+](=O)[O-])cc([N+](=O)[O-])c1O` (centres undefined) was tested, and the Potency was “inactive”.

For `O=C(NCNC(=O)NC1C(=O)NC(=O)N1CO)NC1C(=O)NC(=O)N1CO` (centres undefined), the Potency was “inactive”.

For `O=c1ccc(=O)[nH][nH]1`, the Potency was “inactive”.

For `C(=NC1CCCCC1)=NC1CCCCC1`, the Potency was “inactive”.

In the case of `CN(C)CCC#N`, the Potency is reported as “inactive”.

For `COC(=O)c1ccc(CBr)cc1`, the Potency was “inactive”.

In the case of `CNC(=O)O/N=C/C(C)(C)S(C)(=O)=O`, the Potency is reported as “inactive”.

For `Clc1cccc(Cl)c1Cl`, the Potency was “inactive”.

In the case of `CCCCCCCCC(=O)NCc1ccc(O)c(OC)c1`, the Potency is reported as “inactive”.

`CN(N=O)c1ccccc1` was tested, and the Potency was “inactive”.

For `C[C@@H]1O[C@@H](O[C@H]2C[C@@H](O)[C@]3(CO)[C@H]4[C@H](O)C[C@]5(C)[C@@H](C6=CC(=O)OC6)CC[C@]5(O)[C@@H]4CC[C@]3(O)C2)[C@H](O)[C@H](O)[C@H]1O`, the Potency was “inactive”.

For `CNC(=O)CSP(=S)(OC)OC`, the Potency was “inactive”.

With `Nc1ccccc1C(=O)OCC(O)CO` (centres undefined) the Potency was “inactive”.

In the case of `Cc1[nH]c(=O)n(C(C)(C)C)c(=O)c1Cl`, the Potency is reported as “inactive”.

In the case of `COC(=O)NC(=S)Nc1ccccc1NC(=S)NC(=O)OC`, the Potency is reported as “inactive”.

In the case of `O=C(O)Cc1ccccc1`, the Potency is reported as “inactive”.

`CC(C)(C)C(=O)Cl` was tested, and the Potency was “inactive”.

`Cc1ccc(CCl)cc1` was tested, and the Potency was “inactive”.

`O=C([O-])c1ccccn1.O=C([O-])c1ccccn1.O=C([O-])c1ccccn1.[Cr+3]` was tested, and the Potency was “inactive”.

`Nc1nc(=S)[nH][nH]1` was tested, and the Potency was “inactive”.

`CCCCCCCCCCCCCCn1cc[n+](C)c1` was tested, and the Potency was “inactive”.

In the case of `CCC(=O)Nc1ccc(Cl)c(Cl)c1`, the Potency is reported as “inactive”.

For `C=CC(=O)NC(C)(C)CC(C)=O`, the Potency was “inactive”.

For `Cc1cc(Cl)ccc1OCC(=O)O`, the Potency was “inactive”.

`O=C(Cl)OCCOCCOC(=O)Cl` was tested, and the Potency was “inactive”.

In the case of `OCC1CO1` (centres undefined), the Potency is reported as “inactive”.

`CCCCOC(=O)c1ccccc1C(=O)O` was tested, and the Potency was “inactive”.

For `CCCCCCCCCCCCCCCl`, the Potency was “inactive”.

For `CN(C)c1ccc(C(=O)c2ccc(N(C)C)cc2)cc1`, the Potency was “inactive”.

With `Nc1ccc(-c2ccc(N)c(Cl)c2)cc1Cl` the Potency was “inactive”.

With `COc1ccc2c(c1OC)C(=O)O[C@@H]2[C@H]1c2cc3c(cc2CCN1C)OCO3` the Potency was “inactive”.

For `CCCCC(CC)COC(=O)c1c(Br)c(Br)c(Br)c(Br)c1C(=O)OCC(CC)CCCC` (centres undefined), the Potency was “inactive”.

`ClC1=C(Cl)C2(Cl)C3C(Cl)C=CC3C1(Cl)C2(Cl)Cl` (centres undefined) was tested, and the Potency was “inactive”.

`C[C@H]1C(=O)O[C@@H]2CCN3CC=C(COC(=O)[C@](C)(O)[C@]1(C)O)[C@H]23` was tested, and the Potency was “inactive”.

For `CCOP(=S)(OCC)SCSc1cc(Cl)ccc1Cl`, the Potency was “inactive”.

`COC(=O)c1ccccc1N` was tested, and the Potency was “inactive”.

`Cc1ccc(N=C=O)cc1N=C=O` was tested, and the Potency was “inactive”.

In the case of `Cn1cc(-c2ccccc2)c(=O)c(-c2cccc(C(F)(F)F)c2)c1`, the Potency is reported as “inactive”.

With `O=[N+]([O-])c1ccccc1-c1ccccc1` the Potency was “inactive”.

`Nc1c(Cl)c(Cl)nc(C(=O)O)c1Cl` was tested, and the Potency was “inactive”.

In the case of `O=C(O)C(Cl)(Cl)Br`, the Potency is reported as “inactive”.

With `Cc1ccccc1O` the Potency was “inactive”.

For `CCCCOP(=O)(CCCC)OCCCC`, the Potency was “inactive”.

In the case of `Cc1cc(-c2ccc(N)c(C)c2)ccc1N`, the Potency is reported as “inactive”.

In the case of `CCC(Br)(CC)C(=O)NC(N)=O`, the Potency is reported as “inactive”.

For `CCBr`, the Potency was “inactive”.

`O=C(Cl)C(Cl)Cl` was tested, and the Potency was “inactive”.
